From ChEMBL document CHEMBL3988442, “University of Dundee, Small-Polar-MMV Screening Library” (2021)
For some assays here: Potency and affinity values are given separately.

Key:
Design in all cases: scale not given: direction of the effect not stated beside the values
[1] = target: Protein translocase subunit SecA (Escherichia coli (strain K12)) (UniProt P10408); experiment: Assay to Identify E. coli SecA ATPase Inhibitors; type: functional; details: 30 µM
[2] = target: T1, Ubiquitin-activating enzyme e1, putative (Leishmania donovani (strain BPK282A1)) (UniProt E9BSI1); experiment: Leishmania donovani Ubiquitin Activating Enzyme (LdE1); type: functional; details: 30 µM
T1 sequence (whole entry): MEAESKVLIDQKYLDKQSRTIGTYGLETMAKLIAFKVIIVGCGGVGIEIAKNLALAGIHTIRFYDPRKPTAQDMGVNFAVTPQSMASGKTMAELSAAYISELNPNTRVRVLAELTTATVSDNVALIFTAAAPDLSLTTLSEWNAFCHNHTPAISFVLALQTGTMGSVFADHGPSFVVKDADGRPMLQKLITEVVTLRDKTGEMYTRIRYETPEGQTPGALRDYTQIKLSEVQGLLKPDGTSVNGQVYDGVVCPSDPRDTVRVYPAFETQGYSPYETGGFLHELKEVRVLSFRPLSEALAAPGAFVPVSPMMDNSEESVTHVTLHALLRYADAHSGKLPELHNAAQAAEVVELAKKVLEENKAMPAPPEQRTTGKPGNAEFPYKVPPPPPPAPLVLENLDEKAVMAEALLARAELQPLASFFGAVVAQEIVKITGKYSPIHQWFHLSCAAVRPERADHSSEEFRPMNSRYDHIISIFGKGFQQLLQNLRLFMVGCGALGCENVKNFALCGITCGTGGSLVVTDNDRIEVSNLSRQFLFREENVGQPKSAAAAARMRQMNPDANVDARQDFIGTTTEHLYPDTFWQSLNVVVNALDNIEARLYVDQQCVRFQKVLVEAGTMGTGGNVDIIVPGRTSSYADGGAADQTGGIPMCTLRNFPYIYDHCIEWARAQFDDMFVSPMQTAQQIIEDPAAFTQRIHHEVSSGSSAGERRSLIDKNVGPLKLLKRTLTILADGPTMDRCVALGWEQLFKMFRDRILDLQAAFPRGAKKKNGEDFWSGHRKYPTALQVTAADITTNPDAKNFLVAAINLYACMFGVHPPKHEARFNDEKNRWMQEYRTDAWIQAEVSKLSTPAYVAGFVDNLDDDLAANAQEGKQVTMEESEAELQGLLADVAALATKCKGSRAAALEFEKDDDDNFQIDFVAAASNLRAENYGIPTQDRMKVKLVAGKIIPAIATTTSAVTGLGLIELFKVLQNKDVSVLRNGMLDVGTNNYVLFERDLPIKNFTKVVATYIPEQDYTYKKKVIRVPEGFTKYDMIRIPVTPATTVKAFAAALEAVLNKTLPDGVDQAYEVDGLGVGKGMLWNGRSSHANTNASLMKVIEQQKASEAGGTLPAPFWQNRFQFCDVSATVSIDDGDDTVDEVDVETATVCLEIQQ

[3] = target: AMP-activated protein kinase, AMPK (Homo sapiens) (UniProt P54646+O43741+P54619+Q9UGJ0+Q9Y478+Q13131+Q9UGI9); experiment: AMP-dependent Kinase enzyme assay. An in vitro enzyme assay that detects ADP turnover that is directly proportional to AMPK activity. This uses naive AMPK that is activated during the assay with MK-8722; type: functional; details: 30 µM
[4] = target: Sialic acid-binding Ig-like lectin 9 (Homo sapiens) (UniProt Q9Y336); experiment: Hs-Siglec9 ALPHAscreen SOP 20170721; details: 10 µM
Sequence of Sialic acid-binding Ig-like lectin 9 (Homo sapiens) (Q9Y336 whole entry): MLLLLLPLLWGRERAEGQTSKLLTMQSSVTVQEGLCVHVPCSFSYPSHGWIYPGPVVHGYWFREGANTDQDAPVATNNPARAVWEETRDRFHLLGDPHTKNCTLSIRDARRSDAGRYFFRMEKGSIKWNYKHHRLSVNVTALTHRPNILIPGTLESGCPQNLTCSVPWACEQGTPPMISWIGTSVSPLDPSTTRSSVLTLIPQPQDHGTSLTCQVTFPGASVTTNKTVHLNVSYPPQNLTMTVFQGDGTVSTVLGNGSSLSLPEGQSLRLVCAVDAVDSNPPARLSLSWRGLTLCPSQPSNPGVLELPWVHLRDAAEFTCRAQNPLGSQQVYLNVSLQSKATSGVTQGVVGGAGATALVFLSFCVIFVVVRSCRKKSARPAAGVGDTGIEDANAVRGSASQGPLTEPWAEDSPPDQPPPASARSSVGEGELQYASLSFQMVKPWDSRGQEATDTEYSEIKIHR

Trypanosoma cruzi = experiment: Trypanosoma cruzi phosphomannomutase and mannose-1-phosphate guanylyltransferase assay; type: functional; details: 10 µM
[5] = target: T2, Arginase-2, mitochondrial (Homo sapiens) (UniProt P78540); experiment: in vitro enzyme assay to detect the production of urea directly proportional to the activity of Arginase II; type: functional; details: 33.3 µM; also: in the data most compounds retested in dose-response had high values
T2 sequence (whole entry): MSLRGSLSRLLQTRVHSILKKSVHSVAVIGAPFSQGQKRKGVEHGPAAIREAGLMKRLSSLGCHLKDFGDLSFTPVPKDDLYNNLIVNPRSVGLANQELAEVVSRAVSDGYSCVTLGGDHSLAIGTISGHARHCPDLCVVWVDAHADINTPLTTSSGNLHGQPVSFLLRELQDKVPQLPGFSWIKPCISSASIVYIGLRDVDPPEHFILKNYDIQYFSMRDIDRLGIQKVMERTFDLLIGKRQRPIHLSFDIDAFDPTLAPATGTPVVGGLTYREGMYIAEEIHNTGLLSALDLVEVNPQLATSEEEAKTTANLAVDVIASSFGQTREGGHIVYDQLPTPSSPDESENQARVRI

[6] = target: T3, Proteasome subunit beta (Trypanosoma cruzi) (UniProt O96673); experiment: Trypanosoma cruzi proteasome chymotrypsin-like activity (TcProtChymo) assay.; also: in the data most compounds retested in dose-response had high values; type: functional; details: 9.37 µM
T3 sequence (whole entry): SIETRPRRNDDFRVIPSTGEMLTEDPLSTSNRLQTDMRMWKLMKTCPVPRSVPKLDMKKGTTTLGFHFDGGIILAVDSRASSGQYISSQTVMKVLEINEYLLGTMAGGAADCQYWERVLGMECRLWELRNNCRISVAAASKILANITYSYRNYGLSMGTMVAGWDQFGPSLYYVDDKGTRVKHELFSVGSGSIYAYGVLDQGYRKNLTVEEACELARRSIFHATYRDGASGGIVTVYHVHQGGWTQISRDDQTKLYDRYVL

Homo sapiens = species: Homo sapiens; experiment: To identify inhibition of the IFN signalling (Jak-Stat) pathway via expression of an eGFP reporter gene under the control of an IFN-stimulated response element (ISRE) containing MxA promoter.; type: functional; details: 30 µM
[7] = target: T4, Tyrosyl-tRNA synthetase, putative (Trypanosoma cruzi (strain CL Brener)) (UniProt Q4DSP6); experiment: Trypanosoma cruzi tyrosyl tRNA synthetase (TcYRS) _High Tyrosine SOP; type: functional; details: 30 µM; also: in the data most compounds retested in dose-response had high values
T4 sequence (whole entry): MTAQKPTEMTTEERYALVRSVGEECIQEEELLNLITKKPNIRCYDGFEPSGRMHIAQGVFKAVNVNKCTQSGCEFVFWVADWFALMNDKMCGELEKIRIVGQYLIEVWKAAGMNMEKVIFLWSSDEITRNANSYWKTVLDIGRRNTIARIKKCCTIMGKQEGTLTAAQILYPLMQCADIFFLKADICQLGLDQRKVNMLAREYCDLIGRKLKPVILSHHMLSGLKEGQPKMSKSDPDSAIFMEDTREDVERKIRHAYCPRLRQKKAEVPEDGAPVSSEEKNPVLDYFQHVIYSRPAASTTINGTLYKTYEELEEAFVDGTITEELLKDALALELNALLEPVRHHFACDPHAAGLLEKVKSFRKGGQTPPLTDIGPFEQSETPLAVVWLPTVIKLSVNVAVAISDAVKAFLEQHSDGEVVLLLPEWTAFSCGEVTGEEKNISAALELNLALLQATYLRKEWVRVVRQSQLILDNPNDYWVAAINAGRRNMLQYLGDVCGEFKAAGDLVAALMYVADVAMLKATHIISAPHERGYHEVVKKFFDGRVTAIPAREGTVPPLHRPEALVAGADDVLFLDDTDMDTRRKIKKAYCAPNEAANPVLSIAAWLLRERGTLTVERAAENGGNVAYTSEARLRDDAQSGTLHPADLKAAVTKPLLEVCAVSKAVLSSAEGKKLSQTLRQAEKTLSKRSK

[8] = target: T4, Tyrosyl-tRNA synthetase, putative (Trypanosoma cruzi (strain CL Brener)); experiment: Trypanosoma cruzi tyrosyl tRNA synthetase (TcYRS) SOP; type: functional; details: 30 µM
[9] = target: Chromo domain-containing protein 1 (Saccharomyces cerevisiae (strain ATCC 204508 / S288c) (Baker's yeast)) (UniProt P32657); experiment: ScCHD-1 Enzyme Inhibition Assay; type: functional; details: 30 µM; also: in the data most compounds retested in dose-response had high values
Sequence of Chromo domain-containing protein 1 (Saccharomyces cerevisiae (strain ATCC 204508 / S288c) (Baker's yeast)) (P32657 whole entry, the tested form may be a part): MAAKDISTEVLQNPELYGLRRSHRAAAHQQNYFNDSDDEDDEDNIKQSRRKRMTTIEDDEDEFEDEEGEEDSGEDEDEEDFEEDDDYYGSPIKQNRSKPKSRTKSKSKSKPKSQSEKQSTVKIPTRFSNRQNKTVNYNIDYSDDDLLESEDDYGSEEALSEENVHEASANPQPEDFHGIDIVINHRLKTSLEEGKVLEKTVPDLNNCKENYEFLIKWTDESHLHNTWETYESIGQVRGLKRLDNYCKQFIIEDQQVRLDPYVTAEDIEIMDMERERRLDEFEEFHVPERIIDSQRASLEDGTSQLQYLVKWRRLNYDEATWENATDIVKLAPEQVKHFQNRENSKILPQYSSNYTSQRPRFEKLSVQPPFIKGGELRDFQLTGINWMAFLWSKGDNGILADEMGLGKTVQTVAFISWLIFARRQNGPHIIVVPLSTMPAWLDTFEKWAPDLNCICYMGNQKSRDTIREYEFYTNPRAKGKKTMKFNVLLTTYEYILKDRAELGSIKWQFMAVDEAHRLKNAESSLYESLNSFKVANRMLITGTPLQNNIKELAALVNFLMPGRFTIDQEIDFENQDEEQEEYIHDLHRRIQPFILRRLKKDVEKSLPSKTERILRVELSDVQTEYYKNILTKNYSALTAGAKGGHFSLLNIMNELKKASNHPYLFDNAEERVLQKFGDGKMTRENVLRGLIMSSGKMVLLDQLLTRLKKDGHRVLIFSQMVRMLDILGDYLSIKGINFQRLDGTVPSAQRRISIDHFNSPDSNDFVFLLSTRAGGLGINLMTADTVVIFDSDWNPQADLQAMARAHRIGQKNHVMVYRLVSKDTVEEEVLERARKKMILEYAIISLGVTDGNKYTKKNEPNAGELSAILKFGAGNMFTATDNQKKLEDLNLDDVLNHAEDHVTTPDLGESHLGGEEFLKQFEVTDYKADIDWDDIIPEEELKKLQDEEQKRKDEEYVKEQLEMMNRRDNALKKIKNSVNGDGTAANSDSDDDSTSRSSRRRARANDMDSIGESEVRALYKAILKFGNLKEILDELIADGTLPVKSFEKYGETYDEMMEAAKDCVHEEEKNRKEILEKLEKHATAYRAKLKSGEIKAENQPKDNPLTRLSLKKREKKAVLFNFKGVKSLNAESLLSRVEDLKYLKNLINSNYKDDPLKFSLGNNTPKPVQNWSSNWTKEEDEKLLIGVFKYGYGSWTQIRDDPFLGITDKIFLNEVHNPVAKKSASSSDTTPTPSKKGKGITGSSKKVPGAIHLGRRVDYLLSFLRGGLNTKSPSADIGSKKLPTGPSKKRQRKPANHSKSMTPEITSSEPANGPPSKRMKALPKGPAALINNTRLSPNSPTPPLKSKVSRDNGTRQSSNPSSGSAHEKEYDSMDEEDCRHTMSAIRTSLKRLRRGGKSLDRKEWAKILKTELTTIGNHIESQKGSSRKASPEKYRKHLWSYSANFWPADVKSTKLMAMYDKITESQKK

Sequence of Protein translocase subunit SecA (Escherichia coli (strain K12)) (P10408 whole entry): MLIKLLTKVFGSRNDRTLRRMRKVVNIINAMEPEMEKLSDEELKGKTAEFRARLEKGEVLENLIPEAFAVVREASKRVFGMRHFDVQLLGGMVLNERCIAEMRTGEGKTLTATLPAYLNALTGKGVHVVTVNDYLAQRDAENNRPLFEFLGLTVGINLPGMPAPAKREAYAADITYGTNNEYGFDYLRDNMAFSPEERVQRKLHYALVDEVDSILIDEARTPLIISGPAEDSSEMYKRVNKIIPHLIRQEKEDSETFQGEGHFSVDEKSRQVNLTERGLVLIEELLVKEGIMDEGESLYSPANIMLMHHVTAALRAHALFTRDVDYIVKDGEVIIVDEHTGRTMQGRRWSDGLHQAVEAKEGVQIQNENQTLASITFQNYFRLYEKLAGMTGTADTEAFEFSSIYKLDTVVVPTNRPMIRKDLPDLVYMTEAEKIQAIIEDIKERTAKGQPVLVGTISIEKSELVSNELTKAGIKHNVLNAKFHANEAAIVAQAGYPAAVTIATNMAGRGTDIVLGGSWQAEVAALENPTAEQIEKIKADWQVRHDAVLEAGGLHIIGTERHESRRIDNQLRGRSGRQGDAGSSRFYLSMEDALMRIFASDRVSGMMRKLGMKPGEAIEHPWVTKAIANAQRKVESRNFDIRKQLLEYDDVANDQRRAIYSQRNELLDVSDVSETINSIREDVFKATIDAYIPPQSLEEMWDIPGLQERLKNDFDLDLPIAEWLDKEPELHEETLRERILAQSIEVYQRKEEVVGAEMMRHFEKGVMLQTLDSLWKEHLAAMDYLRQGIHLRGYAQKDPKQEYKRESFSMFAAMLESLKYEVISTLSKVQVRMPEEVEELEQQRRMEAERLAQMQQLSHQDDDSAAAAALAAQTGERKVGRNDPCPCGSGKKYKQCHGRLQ

SMILES | Percent Effect [1] [%] | Percent Effect [2] [%] | Percent Effect [3] [%] | Percent Effect [4] [%] | Percent Effect (Trypanosoma cruzi) [%] | Percent Effect [5] [%] | Percent Effect [6] [%] | Percent Effect (Homo sapiens) [%] | Percent Effect [7] [%] | Percent Effect [8] [%] | Percent Effect [9] [%]
CSc1sc(NC(=O)Cc2c(C)nc(C)[nH]c2=O)nc1C | -6.26 | 7.89 | -7.94 | 7.61 | 5.83 | -2.68 | 6.18 | 7.45 | 7.35 | 12.2 | -12.2
CSCc1cccc(S(=O)(=O)N2CCSCC2)c1 | -2.31 | -1.33 | 0.956 | 1.81 | -4.91 | -4.05 | 8.87 | 4.39 | -16.9 | -2.56 | -9.22
COC(=O)c1ccc(N2CCN(C(=O)c3cc(C)on3)C(C)C2)cc1 (configuration not stated) | -1.64 | 12.7 | 13.9 | 10.2 | -3.87 | 0.76 | 9.42 | 7.47 | -2.46 | 3.8 | -6.13
CCS(=O)(=O)N1CCc2c(CN(C)Cc3ccco3)cncc2C1 | -1.78 | -2.67 | 2.28 | 4.22 | -3.86 | -1.61 | 11.3 | -0.516 | -2.08 | 5 | -3.58
Cc1nc(Cn2nc(C3CCNCC3)n(Cc3ccccc3)c2=O)no1 | -0.936 | 5.41 | 0.118 | 2.54 | -4.25 | -4.29 | 12.1 | 26.5 | 3.7 | 4.88 | -4.29
O=S(=O)(C1CC1)N1CCO[C@H]2[C@H](OCCN3CCCC3)CC[C@@H]21 | 0.18 | 18.7 | -5.59 | -6.26 | 5.6 | -62.2 | 9.74 | 17.6 | 5.21 | 20 | -11.8
O=C(CN1CCCC1Cn1cccn1)NC1CCOCC1 (configuration not stated) | -0.811 | 0 | -3.32 | -1.02 | 0.772 | -2.38 | 13.6 | -13.8 | 1.59 | -12.2 | -2.17
Cc1cnc(N)c(C(=O)C2CCN(C(=O)c3ccccc3F)CC2)c1 | -7.77 | 13.3 | 4.93 | 7.45 | 2.76 | -2.56 | 6.26 | 33 | 7.45 | 8.97 | -6.49
CC(CN1CCOCC1)NCc1nncn1C1CCCCC1 (configuration not stated) | -2.55 | 1.39 | -4.5 | -12 | -5.54 | 3.09 | 9.65 | -2.46 | 6.32 | 5.13 | -1.99
Cc1nnc2n1CCN(C(=O)c1cc(C)n(-c3ccccn3)c1C)C2 | -5.88 | 13.2 | -9.47 | 3.77 | -1.03 | 3.6 | 17 | 4.26 | 4.43 | 13.6 | 2.79
Cc1cnn(CC2CN(Cc3cccc(C(=O)N(C)C)c3)CCO2)c1 (configuration not stated) | -2.21 | 23.4 | -1.81 | 0.495 | 3.56 | -7.83 | 14.7 | 14.3 | 7.77 | 19.5 | -9.57
Cn1cc(-c2ncnc3c2CCN(C(=O)N2CCOCC2)CC3)cn1 | -2.9 | 0 | -3.79 | 15.2 | 3.03 | 1.24 | 9.53 | -0.161 | 1.07 | 8.64 | -11.6
COc1cccc(C2CCCN2Cc2nc3c(cnn3C)c(=O)[nH]2)c1 (configuration not stated) | -0.893 | 22.8 | 2.53 | -5.13 | 0.661 | 3.8 | 14.2 | 17.2 | 6.4 | 24.1 | -5.39
O=C(NCC1CCOCC1)[C@@H]1C[C@@H]2CCN(Cc3ccco3)C[C@H]2O1 | -0.876 | 5.33 | -1.12 | 6.61 | -5.02 | -54.7 | 10.1 | -10.2 | 2.08 | 7.5 | -6.48
COCCN1CCC2(CCN(Cc3nccs3)CC2)C1=O | -1.23 | -2.67 | -1.24 | 5.18 | -5.79 | -11.7 | 2.91 | -7.71 | 6.25 | 2.5 | 0.122
Cc1cnn(CCNCC(=O)NCc2ccccc2)c1 | -0.968 | 5.26 | -2.33 | 11.4 | 2.15 | -4.68 | 0.0846 | -25 | 6.4 | 6.17 | 4.48
COCCCN1CCCN(C(C)C(=O)Nc2ccnn2C(C)C)CC1 (configuration not stated) | 0.586 | -2.7 | -1.72 | -1.48 | 0.195 | 2.08 | 13.9 | -3.67 | 4.95 | -3.66 | -4.29
c1ncc(Nc2nccc(C3CCCCN3CC3CCCCC3)n2)cn1 (configuration not stated) | -4.71 | 13.3 | 10.8 | -4.81 | -0.591 | 3.5 | 10.5 | 21.9 | 2.13 | 11.5 | -6.48
Cc1cccc(C(=O)N2CCN(S(C)(=O)=O)[C@@H](C)C2)c1C | -5.53 | -2.74 | 15.2 | -4.05 | -1.57 | -2.27 | 0.71 | 9.6 | 0 | 0 | 0.913
O=C(CCNC(=O)C1CCCC1)NCc1ccccc1Cn1cncn1 | -3.71 | 31.6 | 0.311 | -9.83 | -1.96 | -2.52 | 7.87 | 1.98 | 6.4 | 18.5 | 0.0492
Cn1ncc2c1NC(=O)CC2c1ccc(Cl)cc1Cl (configuration not stated) | -0.731 | 2.63 | 4.33 | 1.29 | -8.67 | -1.18 | 11.8 | 18 | 0 | 2.6 | -4.32
c1cnc(-c2cnc(N3CCSCC3)nc2C2CC2)cn1 | -4.23 | 2.67 | 12.3 | 6.16 | -3.94 | -0.699 | 3.44 | 16 | 1.06 | 8.97 | -0.826
